Bioassay records as filed in PubChem.
TRHR ag – qHTS for Small Molecule Agonists and Allosteric Enhancers of Human TRH Receptor: Primary Screen for Agonists | Thyrotropin-releasing hormone receptor (Homo sapiens), P34981 | TRHR cells, calcium flux fluo-8, FDSS agonist mode | activation, % at 2 µM | hit rate 0.18% among 360,000 | AID 493084, 2011; also: 0% is about no effect
Target sequence (P34981 whole entry, looked up): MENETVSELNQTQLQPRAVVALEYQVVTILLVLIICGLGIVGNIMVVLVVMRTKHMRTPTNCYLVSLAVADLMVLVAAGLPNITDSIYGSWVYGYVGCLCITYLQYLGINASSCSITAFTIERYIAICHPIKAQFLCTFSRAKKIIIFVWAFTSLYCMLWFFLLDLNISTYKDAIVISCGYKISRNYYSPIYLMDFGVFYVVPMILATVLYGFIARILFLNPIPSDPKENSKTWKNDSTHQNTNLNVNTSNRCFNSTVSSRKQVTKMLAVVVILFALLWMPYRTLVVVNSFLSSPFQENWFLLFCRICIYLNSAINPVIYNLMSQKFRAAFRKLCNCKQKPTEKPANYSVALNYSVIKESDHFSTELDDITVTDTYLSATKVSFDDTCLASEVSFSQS
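In this calcium-flux screen, cells bearing human TRHR are dye-loaded with fluo-8, baselined for 10 cycles, then exposed to library compounds; positive kinetic calcium responses during the agonist phase mark hits, with TRH as control.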
D1 PAM – Potentiators of Human D1 Dopamine Receptor: qHTS | HEK293 TREx D1 cells, calcium flux, dopamine EC20 potentiation | potentiation, % at 10 µM | hit rate 0.036% among 360,000; in the data active = potentiation above about 30%; also: 0% is about no effect
TRHR PAM – qHTS for Small Molecule Agonists and Allosteric Enhancers of Human TRH Receptor: Primary Screen for Enhancers; Thyrotropin-releasing hormone receptor (Homo sapiens), P34981; TRHR cells, fluo-8 calcium fluorescence, EC20 TRH enhancement; enhancement, % at 2 µM; hit rate 0.66% among 360,000; AID 493056, 2011; in the data active = enhancement above about 30%; also: 0% is about no effect
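TRHR-expressing cells loaded with fluo-8 calcium dye were read kinetically (ex 480/em 530) during compound addition, then stimulated with an EC20 of TRH (10 nM final). Enhancement of the Gq-mediated intracellular calcium response was scored.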
D1 antag – Antagonist of Human D 1 Dopamine Receptor: qHTS; D(1A) dopamine receptor (Homo sapiens), P21728; HEK293 TREx D1 cells, calcium flux, dopamine EC80; stronger effect = lower value; activity change, negative = inhibition, % at 10 µM; hit rate 3.2% among 360,000; in the data active = activity change below about -30%; also: % is scaled to controls: 0 for no effect and ±100 for the full control effect
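Using tetracycline-induced force-coupled D1 Hek293 cells and a calcium dye, signals were followed for 180 s after compound, then for 180 s after EC80 dopamine, to detect inhibitors.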
D1 agonist – Allosteric Agonists of the Human D1 Dopamine Receptor: qHTS | D(1A) dopamine receptor (Homo sapiens), P21728 | HEK293 T-REx D1 cells, calcium flux, agonist mode | activation, % at 2 µM | hit rate 1% among 360,000; also: 0% is about no effect
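Tetracycline-induced HEK293 TREx D1 cells, force-coupled to calcium signalling, were dye-loaded with a no-wash calcium kit. Compound was pin-added after a 10 s baseline. Fluorescence was read kinetically at 1 cycle/s for 180 s, with calcium rises flagged as agonism.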
* hit, by the source's call; . = not tested or not shown. Hits are enriched below; roughly 4.7% of the tested compounds scored in any of these assays. Rule as the data show it, unless noted: active = activation above about 30%; inactive = the rest.

SMILES	TRHR ag	D1 PAM	TRHR PAM	D1 antag	D1 agonist
Cc1cc(NC(=O)c2cccs2)no1	0	1	-1	3	2
CC(=O)c1ccc(O)c(CSc2nncn2C)c1	1	-11	-7	-32*	7
Nc1cc(N)nc(SCCOc2ccccc2F)n1	0	1	3	1	0
Cc1c(C(=O)Nc2ccc(OC(F)(F)F)cc2)sc2nc3n(c(=O)c12)CCC3	0	0	2	-6	13
Cc1ccc(S(=O)(=O)N2CCN(Cc3cc(Br)ccc3O)CC2)cc1	0	-2	0	-9	5
Cc1ccc(CNC(=O)c2cc(NS(=O)(=O)c3ccc(C)cc3)ccn2)cc1	0	3	3	-32*	-1
O=C(NCc1ccc(F)cc1)c1cnc2n(c1=O)CCS2	0	-3	1	-37*	1
Cc1cccc(NC(=O)CSc2nccn2Cc2ccc(F)cc2)c1C	0	-2	0	-5	2
COc1ccc(Cl)cc1NC(=O)CN(C)C(=O)Cc1ccc2c(c1)CCC2	0	4	-2	8	0
O=C(N/C(=C/c1cccnc1)C(=O)N1CCCCCC1)c1cccc(Br)c1	-1	-12	-4	-39*	0
COc1ccccc1C(=O)NC(=O)COC(=O)CN1C(=O)NC2(CCCCC2C)C1=O (configuration not stated)	0	0	4	8	1
COc1ccc(-c2cn3nc(N4CCCC(C(=O)Nc5ccccc5OC)C4)sc3n2)cc1 (configuration not stated)	0	-4	-3	-4	7
CCC(=O)N1CCc2cc(S(=O)(=O)NCCC(=O)Nc3ccc(OC)c(Cl)c3)ccc21	0	-1	0	5	3
Fc1cccc(CNc2ncnc3ccc(-c4cccnc4)cc23)c1	0	-3	6	-4	3
Cc1cccc(C)c1NC(=O)c1ccc2c(c1)N(Cc1cccc(Cl)c1)C(=O)c1ccccc1S2=O (configuration not stated)	-2	-5	33*	6	14
COC(=O)Cc1c(C)c2ccc(OCC(=O)N3CCOCC3)cc2oc1=O	1	-1	-4	-32*	1
O=C(Cn1cnc2ccccc2c1=O)c1ccc2ccccc2c1	-1	-10	2	-12	2
O=C(NC1CCCCC1)c1cccc(OCc2ccccc2)c1	0	-2	-3	-27	37*
COc1cccc(NC(=O)c2sc3nc(C)c(C(=O)Nc4ccc(C)cc4C)c(-c4sccc4C)c3c2N)c1	4	-3	-1	0	3
Cc1nc2[nH]c(=O)c3c(n2n1)NC1=C(C(=O)CC(C)(C)C1)C3c1ccccc1 (configuration not stated)	0	-3	0	-51*	5
CC(Sc1nnnn1C1CC1)C(=O)N1CC(=O)Nc2ccccc21 (configuration not stated)	-1	-3	-7	-32*	1
CCOC(=O)CC(NC(=O)CCc1c(C)nc2c(c1C)c(=O)n(C)c(=O)n2C)c1ccc(OCC)c(OC)c1 (configuration not stated)	0	-4	6	-33*	0
O=C(Oc1ccc2c(c1)O/C(=C\c1ccncc1)C2=O)c1ccccc1	0	-1	3	3	56*
CCOc1ncccc1C(=O)NNC(=O)c1cccc(S(=O)(=O)Nc2ccc(OC)cc2)c1	0	-14	-5	-46*	3
Cc1cccc(C(=O)N2CCc3cc(CNS(=O)(=O)c4cccs4)ccc32)c1	-1	-1	1	-32*	8
SMILES	TRHR ag	D1 PAM	TRHR PAM	D1 antag	D1 agonist
O=C(NCCCN1CCCC1=O)c1cccc(S(=O)(=O)N2CCN(c3ccccc3)CC2)c1	0	-4	14	-44*	1
COc1ccc(Cl)cc1NC(=O)CNc1ccccc1N1CCOCC1	0	-6	0	-35*	3
CCC(COC)NC(=O)CCc1nnc(Cc2c[nH]c3ccccc23)o1 (configuration not stated)	1	1	1	2	1
COc1ccc(NC(=O)N2CCN(S(=O)(=O)c3ccc4c(ccn4C)c3)CC2)cc1OC	-1	-2	-2	1	5
CCOC(=O)C1CCN(C(=O)CS(=O)(=O)Cc2nc(-c3ccccc3Cl)oc2C)CC1	-1	-10	5	-40*	9
C#CCOCCOCCOCCNc1nc(N2CCN(C(=O)CCCCCCCCCCNC(=O)[C@@H](CCC(=O)O)n3cc(CCCCCN)nn3)CC2)nc(N2CCN(C(=O)CCCCCCCCCCNC(=O)[C@H](CO)n3cc(CCCCCN)nn3)CC2)n1	1	-4	0	-4	45*
O=C(Nc1ccccc1)c1cc(S(=O)(=O)NCc2ccncc2)ccc1Cl	0	-5	-2	-32*	4
Cc1cn2c(=O)cc(COc3ccc(NC(=O)c4cccc(F)c4)cc3)nc2s1	-2	-6	10	-41*	1
N=c1sccn1CC(=O)Nc1cccc(Oc2ccccc2)c1	2	-3	12	3	21
Cc1ccc(NC(=O)Nc2nnc(SCC(=O)N(C(C)C)C(C)C)s2)cc1	0	-4	6	.	-3
CCc1cccc(NS(=O)(=O)c2ccc(-n3cccn3)cc2)c1	0	-4	0	-2	13
Cc1nc2ccc(S(=O)(=O)N3CCN(S(=O)(=O)c4c(F)cccc4F)CC3)cc2s1	0	28	1	-8	4
NS(=O)(=O)c1ccc(NC(=S)Nc2ccn(Cc3cccc4ccccc34)n2)cc1	0	2	-22	-53*	1
CCn1c(N2CCN(CC(=O)c3ccc(OC)cc3)CC2)nc2ccccc21	0	-3	2	-50*	-1
CCc1ccccc1Nc1nn2c(=O)c3ccc(C(=O)NCc4cccs4)cc3nc2s1	1	-1	7	15	6
Cc1nnc(NC(=O)CSc2nnc(Cc3cccn3C)n2C)s1	0	11	10	-37*	2
Cc1ccc(-c2cc3c(N4CCN(c5cc(C)ccc5C)CC4)nccn3n2)cc1	1	2	-10	-4	0
CCc1ccc(C(=O)c2cn(CC(=O)Nc3ccc(OC)c(Cl)c3)c3nc(C)ccc3c2=O)cc1	-1	-4	12	12	3
